Screens deposited in PubChem BioAssay by The Scripps Research Institute Molecular Screening Center.
LYPLA1 inh – LYPLA1 inhibitors, primary screen, counter-screen for PME1 inhibitor project, biochemical, fluorescence polarization, FP-Rh probe ABPP; inhibition, % at 5.9 µM; recombinant LYPLA1; actives 0.16% (n = 320,000); Acyl-protein thioesterase 1 (Homo sapiens), O75608;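 active = inhibition above the mean of all tested compounds plus 3 SD, set per campaign, cut at about 14% in these data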;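 also: inhibitors block serine hydrolase probe labeling of LYPLA1 so polarization falls; 0% = enzyme with DMSO and 100% = wells lacking LYPLA1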
Target sequence (O75608 whole entry, looked up): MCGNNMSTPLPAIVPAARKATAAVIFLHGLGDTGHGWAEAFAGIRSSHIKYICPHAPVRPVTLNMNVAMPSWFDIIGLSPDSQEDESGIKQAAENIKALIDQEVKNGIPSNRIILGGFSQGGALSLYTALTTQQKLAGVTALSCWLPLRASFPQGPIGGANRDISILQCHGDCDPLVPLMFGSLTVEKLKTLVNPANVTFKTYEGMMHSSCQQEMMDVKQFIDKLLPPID
PP5 inh – PP5 phosphatase inhibitors, primary screen, biochemical, fluorescence | Serine/threonine-protein phosphatase 5 (Homo sapiens), P53041 | purified PP5c, OMFP substrate fluorescence | inhibition, % at 6.7 µM | actives 0.18% (n = 320,000) | AID 1987, 2009;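 active = inhibition above the campaign's mean inhibition across all tested compounds plus 3 SD, cut at about 9.5% in these data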;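 also: 0% = DMSO only and 100% = 100 µM cantharidin control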
PME-1 primary – PME-1 inhibitors via competitive probe labeling, primary screen, biochemical, fluorescence polarization, FP-Rh probe, HTS | Protein phosphatase methylesterase 1 (Homo sapiens), Q9Y570 | recombinant PME-1 | inhibition, % at 5.9 µM | actives 0.53% (n = 320,000) | AID 2130, 2009;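 active = inhibition above the campaign mean of all compounds plus 3 SD, cut at about 26% in these data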;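 also: competitive labeling of PME-1 active site by serine hydrolase directed probe; 0% = PME-1 with DMSO and 100% = wells lacking PME-1 enzyme; inhibitors block probe labeling so polarization falls and inhibition rises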
Target sequence (Q9Y570 whole entry, looked up): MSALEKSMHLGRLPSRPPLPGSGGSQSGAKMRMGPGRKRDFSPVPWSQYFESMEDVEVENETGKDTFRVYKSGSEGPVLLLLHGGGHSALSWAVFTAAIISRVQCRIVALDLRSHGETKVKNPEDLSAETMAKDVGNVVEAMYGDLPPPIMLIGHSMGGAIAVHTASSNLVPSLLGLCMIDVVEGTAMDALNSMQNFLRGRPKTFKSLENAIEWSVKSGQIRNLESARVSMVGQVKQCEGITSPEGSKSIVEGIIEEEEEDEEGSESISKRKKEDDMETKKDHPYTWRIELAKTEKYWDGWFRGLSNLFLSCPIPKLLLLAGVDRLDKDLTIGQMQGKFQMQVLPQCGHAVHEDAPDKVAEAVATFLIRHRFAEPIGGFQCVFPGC
PP1 counter – PP1-alpha phosphatase inhibitors, primary screen, counter-screen for PP5 inhibitor project, biochemical, fluorescence, OMFP substrate, single point | purified PP1alpha | inhibition, % at 6.7 µM | actives 0.9% (n = 320,000) | AID 2235, 2010;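 active = inhibition above the mean inhibition of all tested compounds plus 3 SD, computed separately for each screening campaign, cut at about 15% in these data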
LYPLA2 counter – LYPLA2 inhibitors, primary screen, counter-screen for PME1 inhibitor project, biochemical, fluorescence polarization, FP-Rh probe ABPP; AID 2177, 2009; inhibition, % at 5.9 µM; actives 0.38% (n = 320,000); recombinant LYPLA2; Acyl-protein thioesterase 2 (Homo sapiens), O95372;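 active = inhibition above the screen-wide mean plus 3 SD, limit set per campaign, cut at about 26% in these data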;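 also: 0% = LYPLA2 with DMSO and 100% = wells lacking LYPLA2 enzyme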
Fam108B inh – mouse Fam108B serine hydrolase inhibitors, primary screen, counter-screen for RBBP9 inhibitor project, biochemical, fluorescence polarization | actives 0.33% (n = 300,000) | recombinant Fam108B, FP-Rh probe fluorescence polarization | AID 1947, 2009 | inhibition, % at 9.51 µM;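 active = inhibition above the screen mean inhibition plus 3 SD, computed separately per campaign, cut at about 18% in these data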;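 also: inhibitors lower polarization as less probe binds the enzyme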
Active calls of the source: *; / = no result given. This is a sample that favours compounds with a hit; in the whole collection about 1.8% have one here.

SMILES	LYPLA1 inh	PP5 inh	PME-1 primary	PP1 counter	LYPLA2 counter	Fam108B inh
Cc1cc(C)c2c(N)c(C(=O)Nc3ccccc3Cl)sc2n1	-2	-2	-1	17*	4	-2
Cn1c(N)c(C(=O)COC(=O)c2cc(-c3ccco3)nc3ccccc23)c(=O)n(Cc2ccccc2)c1=O	-28	3	-36	30*	-39	-15
CC1CCN(CCCNC(=O)C2CCC(CNS(=O)(=O)c3ccccc3)CC2)CC1 (stereo unspecified)	0	3	-4	0	-4	-1
O=C(NCc1ccccc1)C1CCN(S(=O)(=O)c2ccc(Cl)cc2)CC1	-2	4	44*	-1	3	-3
COc1ccccc1C(=O)NC(=S)Nc1cccc2cc(O)ccc12	-6	4	31*	-1	-6	5
Cc1ccc(C)c(N=Nc2ccc(O)c3ncccc23)c1	-2	1	-4	3	1	3
CCCCN(CCCC)c1ccc(C(=O)c2ccccc2C(=O)O)c(O)c1	3	3	5	17*	2	2
COc1cc(-c2nc3cc(C)ccn3c2NC2CCCCC2)ccc1-c1ccc(C(C)=O)cc1	-1	2	1	18*	-3	8
COc1ccccc1CN(C(=O)CCl)C(C(=O)NC1CCCCC1)c1ccncc1 (stereo unspecified)	5	4	2	17*	9	10
O=C(COc1ccc2c(-c3ccccc3)cc(=O)oc2c1)NC1CCS(=O)(=O)C1 (stereo unspecified)	1	1	2	0	5	/
C/C(=N\Nc1ccccc1C(=O)O)c1ccncc1	4	0	73*	-4	-2	-1
C[C@@]12CCC3[C@@](CCC4[C@@]3(C)CCC[C@@]4(C)C(=O)N3CCCCC3)(CC1=O)C2 (stereo partly specified)	1	-2	1	-2	-2	/
COc1cc2c(cc1OC)C(c1cc(Br)ccc1F)N(C(=O)CCl)CC2 (stereo unspecified)	-3	4	31*	5	5	-5
CO/N=C\c1cc(C(=O)c2ccc(Cl)cc2Cl)cn1C	-2	3	5	4	-1	1
COc1ccc(-c2[nH]c(-c3ccccc3)nc2SCC(=O)NCc2ccco2)cc1OC	-1	1	5	7	-1	0
COc1ccc(C2=NN(S(C)(=O)=O)C(c3cccs3)C2)cc1OC (stereo unspecified)	0	3	18	-3	-1	3
COc1ccc(CCC(C)NCCc2ccc(Cl)cc2Cl)cc1 (stereo unspecified)	4	3	1	4	10	-2
O=C(OCc1cccc(Cl)c1)c1cc(S(=O)(=O)N2CCCCC2)ccc1N1CCOCC1	-2	1	9	9	-6	1
CC(=O)NC(c1cccs1)c1cc([N+](=O)[O-])c2cccnc2c1O (stereo unspecified)	-3	5	34*	14	-4	-1
CCCCN(c1ccccc1)S(=O)(=O)c1ccc2c(c1)CCN2C(=O)CCC(=O)O	-6	0	-6	-4	-5	3
COCCCN=C1NN=C(c2cc(C)n(-c3ccccc3)c2C)CS1	3	4	0	9	5	0
Oc1c(Cl)cc(Cl)cc1Sc1cc(Cl)cc(Cl)c1O	-10	9	42*	40*	4	44*
COc1ccc(Nc2nc(NN)nc(C)c2[N+](=O)[O-])cc1	-5	0	29*	-1	6	9
COCc1nnc(NC(=O)c2ccc(S(=O)(=O)N(CC(C)C)CC(C)C)cc2)o1	1	2	-5	10	-2	2
COC(=O)C1=C(CN2CCc3ccccc32)NC(=O)NC1c1cc(C)ccc1C (stereo unspecified)	-3	1	2	15*	-2	-1
SMILES	LYPLA1 inh	PP5 inh	PME-1 primary	PP1 counter	LYPLA2 counter	Fam108B inh
Cc1ccc(Nc2nnc(SCC(=O)c3ccc(O)cc3O)s2)cc1	-5	5	37*	7	1	8
COc1ccccc1NC(=O)COc1ccc(Br)cc1CNCCCN1CCOCC1	2	0	-8	0	4	3
O=C(NCc1cccs1)c1nc2c(nnn2Cc2ccccc2Cl)c(=O)[nH]1	-3	2	8	21*	-2	0
Cc1ccccc1OCc1nnc(SCC(=O)Nc2ccc3nc(SCC(=O)Nc4ccccc4)sc3c2)n1C	-24	0	-61	17*	-50	-39
Cc1cccc2c(C(=O)N3CCN(c4ccccn4)CC3)cc(-c3cccc(Br)c3)nc12	-6	1	-9	15*	-12	-5
COc1ccc(C(=O)c2sc3nc(-c4ccccc4)ccc3c2N)cc1	-4	1	35*	-2	14	14
O=S1(=O)c2ccccc2Nc2ccccc21	-5	-1	6	2	-3	2
Oc1cccc2ccc(/C=C/c3c(F)cccc3Cl)nc12	-6	0	-2	5	-9	-3
CCOc1ccc(N2CC(C(=O)Nc3nnc(Cc4ccc(OC)cc4)s3)CC2=O)cc1 (stereo unspecified)	-1	3	-13	16*	2	-4
O=C(O)Cn1cc(/C=c2/sc3nc4ccccc4n3c2=O)c2ccccc21	-1	1	31*	2	-3	9
COc1cc(/C=N/N(c2ccccc2)c2ccccc2)ccc1O	-1	-1	9	5	-2	-1
CCC(=O)Nc1ccc(N2CCN(C(=O)c3cccs3)CC2)cc1	-2	2	4	3	1	6
Cc1ccc(S(=O)(=O)N2[C@@H](c3ccccc3)C(C(=O)O)=CC[C@H]2c2cccc(Cl)c2)cc1	-2	5	0	6	2	-2
CCCCOC(=O)Cn1c(=O)n(CC(=O)OCCCC)c2ccccc21	3	3	2	2	2	2
CCOC(=O)C1=C(C)Nc2ccccc2N/C1=N\S(=O)(=O)c1cccc(Cl)c1	-2	-1	26*	0	1	/
